Screening results as filed in PubChem.
Sampled rows, rich in hits. Any-hit rate of the full collection: about 4.6%.
IL1B cytotox = toxic to HUVEC cells under IL-1B stimulation. HUVEC cell count loss, Hoechst imaging, IL-1B stimulated. cell count reduction, % at 2 µM. hit rate 0.41% among 94,000;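 active means cell count reduction more than 3 SD above the screen-wide mean, cut at about 70% in these data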;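 further: normalized per plate to untreated control cells as the no-loss baseline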
sEH act = activators of human soluble epoxide hydrolase. P34913. purified human sEH enzymatic activity, activator screen. activation, % at 2 µM. hit rate 0.04% among 91,000; in the data active means activation above about 37%
sEH inh = inhibitors of human soluble epoxide hydrolase | recombinant human sEH enzymatic activity assay | inhibition, % at 2 µM | hit rate 0.34% among 91,000 | AID 707; in the data active means inhibition above about 80%
NFkB transloc inh = blocks IL-1B driven NFkB nuclear translocation in HUVEC cells; HUVEC IL-1B NFkB p65 nuclear translocation imaging; inhibition, % at 2 µM; hit rate 0.43% among 94,000;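 active means inhibition above about 30% together with a positive call from visual inspection of the well image, limit read from the data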;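 further: nuclear over cytoplasmic p65 intensity ratio measured by imaging; 0% = IL-1B stimulated DMSO wells and 100% = unstimulated DMSO wells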
IL1B NFkB pot = enhances IL-1B driven NFkB nuclear translocation | HUVEC IL-1B NFkB p65 nuclear translocation imaging | activation, % at 2 µM | hit rate 0.3% among 94,000 | AID 819;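 active means activation above 40%, about the mean plus 3 SD, also judged a hit on visual image review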;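 further: percent activation is computed from the nuclear over cytoplasmic p65 intensity ratio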
Cav32 inh = inhibitors of human Cav3.2 T-type calcium channel. O95180. Cav3.2-expressing cells, Fluo-4 calcium fluorescence FDSS; active compounds read low. B-score at 10 µM. hit rate 4% among 100,000;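 active means single-dose well whose peak fluorescence ratio is a statistical outlier from its plate by either plate-standardised score or position-corrected B-score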
Numbers without * were called inactive; . = no result given.

SMILES	IL1B cytotox	sEH act	sEH inh	NFkB transloc inh	IL1B NFkB pot	Cav32 inh
COc1ccc(CNC(=O)C(c2ccco2)N(Cc2cccs2)C(=O)Cc2cccs2)cc1 (centres undefined)	-4.8	5.7	-6.3	-41.0	41.0*	-0.199
CCC(C)NS(=O)(=O)c1ccc(NS(C)(=O)=O)cc1 (centres undefined)	-0.8	9.8	-7.0	-7.3	7.3	0.01
Cc1ccc(C(=O)n2cnnc2N)cc1	-20.8	-8.8	10.3	-6.1	6.1	0.222
C=CCOc1ccc2ccccc2c1/C=N/O	-6.3	0.2	-1.4	1.5	-1.5	-1.53*
CCCc1ccc(OCc2ccc(C(=O)N3CCN(c4ccccn4)CC3)o2)c(OC)c1	-20.9	-9.1	10.3	13.0	-13.0	-4.95*
Cc1cc(NC(=O)C(C)C)ncc1NC(=O)Cc1ccccc1	4.7	-3.5	3.8	-3.3	3.3	-4.02*
COc1cccc(C(=O)NC2CCN(C(=O)N3c4ccccc4Sc4ccccc43)CC2)c1	-26.9	-19.8	20.7	-1.7	1.7	-3.94*
Cc1ccc(-c2nc(CSCC(=O)N3CCN(c4ccccn4)CC3)c(C)o2)cc1	6.2	-10.9	10.1	10.2	-10.2	-4.98*
Cc1ccc(-c2ccc(/C=N/n3cnnc3)o2)cc1Cl	-105.0	-2.1	2.8	-1.5	1.5	1.24
CC(=O)N1N=C(c2ccc3nccnc3c2)CC1c1ccccc1 (centres undefined)	.	7.1	-5.0	-1.5	.	1.59
CC(C)C(C)NC(=O)CSc1nc2scc(-c3ccco3)c2c(=O)n1-c1ccccc1 (centres undefined)	-3.7	10.3	-12.2	-2.0	2.0	-5.36*
Cc1cc(NC(=O)Cn2nnc3sc4c(c3c2=O)CCC(C(C)(C)C)C4)no1 (centres undefined)	-13.5	.	.	8.3	-8.2	-7.33*
Cc1ccc(-c2noc(CN(C(=O)Cc3ccccc3)C(C)C)n2)cc1	-4.2	-1.4	-1.2	-13.4	13.4	-3.43
O=C(OCn1ncc(Br)c(Br)c1=O)c1c(F)cccc1F	31.9	-4.4	6.2	89.3*	-89.3	0.989
CCC(C)(C(=O)NC1CCCCC1)N(Cc1ccco1)C(=O)Cc1cccs1 (centres undefined)	8.0	-0.7	3.5	-6.3	6.3	-4.68*
CCOC(=O)C1CCCN(c2c(C(=O)c3ccccc3)cnc3ccc(OC)cc23)C1 (centres undefined)	.	.	.	.	.	-6.78*
CC(C)NC(=O)c1cccc(Cn2cc(Cl)cn2)c1	-11.9	-9.1	8.6	6.8	-6.8	-0.892
Cc1ccc(C(=O)O/N=C2\CCCc3ccccc32)cc1	7.5	8.9	-6.7	-1.3	1.3	0.0605
O=C(c1cc2sccc2n1Cc1ccccc1)N1CCCc2ccccc21	-54.4	12.6	-10.5	2.1	-2.1	-6.85*
O=C(O)CCCNc1cc(N2CCC3(CC2)OCCO3)c2noc3c2c1C(=O)c1ccccc1-3	-54.7	-11.5	13.2	11.7	-9.9	.
O=C(O)CCC(=O)Nc1ccc(C(=O)OC2CCCCC2)cc1	-62.8	7.1	-6.0	-17.2	17.2	0.247
c1ccc(-c2ccccc2-c2nc(-c3cccnc3)no2)cc1	8.3	-5.5	3.8	1.6	-1.6	-4.95*
CCCCCCCCCCn1c2c(c(=N)c3c1CCC3)CCC2	-4.6	.	.	11.4	-11.4	-7.01*
N#Cc1ccc(C(c2nnnn2C2CCCC2)N2CCC(Cc3ccccc3)CC2)cc1 (centres undefined)	-9.7	3.3	0.2	4.0	-4.0	-6.19*
CN(C)c1ccc(C2=NOC(CN3C(=O)c4ccccc4S3(=O)=O)C2)cc1 (centres undefined)	-2.9	.	.	3.6	-3.6	0.821
SMILES	IL1B cytotox	sEH act	sEH inh	NFkB transloc inh	IL1B NFkB pot	Cav32 inh
C=CCn1c(SCC(=O)NCc2ccccc2)nnc1-c1ccccc1O	25.5	6.3	-1.1	15.9	-15.9	0.303
O=S1(=O)C=C(Sc2nc3cc(Cl)ccc3o2)c2ccccc21	24.1	14.7	-16.2	55.5*	-55.5	1.04
O=C(Cc1cccs1)N(Cc1cccs1)C1(C(=O)NC2CCCC2)CCCCC1	-19.7	3.5	-6.6	-6.4	6.4	-8.37*
O=C(O)C(F)(F)S(=O)(=O)O	-0.9	6.0	-5.2	5.0	-5.0	0.112
Cn1c(C(O)c2ccc3c(c2)OCO3)nc2ccccc21 (centres undefined)	84.0*	0.0	-0.1	98.1*	-98.1	0.0105
CCCC1=C(C(=O)OCC)C(c2c(C)nn(-c3ccccc3)c2Cl)C(C#N)=C(N)O1 (centres undefined)	-48.6	-9.0	7.4	-13.0	13.0	-5.03*
C=CCOc1ccc(Br)cc1/C=N/O	0.6	-3.7	2.6	-8.8	8.8	-3.89*
CCCn1c(NC(=O)c2ccc(C)cc2)nc2ccccc21	-18.6	10.1	-10.3	12.6	-12.6	-0.0128
C/C=C/Cn1c(SCCCc2ccccc2)nc2c1c(=O)[nH]c(=O)n2C	3.6	-3.1	2.1	-16.1	16.1	-2.03
O=S(=O)(c1ccccc1)c1nc(-c2cccs2)oc1NCCCn1ccnc1	-26.1	8.1	-5.8	4.3	-4.3	-1.41
Cc1cccc(-c2nc(CS(=O)CC(=O)NCc3cccs3)c(C)o2)c1 (centres undefined)	0.3	2.8	-5.5	-7.9	7.9	-0.373
Cc1ccc(N2C(=O)c3ccccc3NC2C(C)Cc2ccc3c(c2)OCO3)cc1 (centres undefined)	.	-4.8	5.0	.	.	-4.3*
COc1ccc(OC)c(NC(=S)NCCC(c2ccccc2)c2ccccc2)c1	2.6	-27.5	25.3	8.8	-8.8	-7.8*
C=CCn1c(CSCc2ccc(Cl)cc2)nnc1SCC(=O)NCc1ccccc1	0.9	-10.3	11.7	-34.1	34.1	-6.56*
O=C(COC(=O)c1ccncc1)Nc1cccc(Cl)c1	1.7	5.9	-6.3	5.5	-5.5	-0.459
CCCCC(=O)Nc1ccc(C(=O)OC2CCCCC2)cc1	13.8	-20.1	22.6	-12.7	12.7	-4.02*
CCN(CC)C(=O)N1CCc2ccccc2C1CN1C(=O)c2ccccc2C1=O (centres undefined)	2.0	2.0	-2.3	-11.3	11.3	-4.19*
COc1ccc(-c2noc(CSc3nnc(Cc4ccccc4)n3-c3ccc(Cl)cc3)n2)cc1	13.9	1.5	-1.7	6.2	-6.2	-4.39
CCC(C)Sc1nc2c(c(=O)n1C)SC(C)C2 (centres undefined)	.	.	.	.	.	-0.675
Cn1c(COc2ccc(Cl)cc2)nnc1SCc1ncc(-c2ccccc2)o1	6.4	4.6	-4.0	15.4	-15.4	-9.89*
CCN(CC)C(=O)CSCC(=O)Nc1ccccc1	-19.1	1.2	-1.9	2.7	-2.7	-0.0165
Cc1cc(Cl)c(S(=O)(=O)N2CCSCC2)cc1OCC(N)=O	74.9*	9.6	-9.7	-0.6	0.6	-0.2
c1ccc2c(c1)ncn2Cc1nnc2sc(-c3ccncc3)nn12	-11.4	4.2	-3.0	0.1	-0.1	0.465
Cc1nc(CNS(=O)(=O)c2ccc3c(c2)CCCC3)cs1	.	.	.	.	.	0.24
